# Results from PubChem BioAssay (EPA / NIEHS).
# Several values for one entry are separate records, joined by “and”; a condition that tells them apart may be missing. Equal values may be shown once. Inconclusive results are not listed. Some compounds were tested as several samples or in several runs, with calls that do not always agree. Activity calls are given as the source filed them. How the source made its calls, unless noted: active means hit-call score of the fitted dose curve at least 0.9, where 1 is the maximum; inconclusive means response in the unintended direction; inactive means score below 0.9.
# What was measured:
# [1] = target: Estrogen receptor beta (Homo sapiens) (UniProt Q92731); test: OT_ER_ERbERb_1440: Odyssey Thera (OT) 24-hour HEK293T Protein-Complementation Assay for Estrogen Receptor-beta/-beta Homodimer (AID 2283380);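 further: fluorescence gain from ER beta LBD homodimer complementation read by laser scanning cytometry; scored as signal increase over DMSO baseline for both agonists and antagonists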
# Outline: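 Fluorescence increase, nuclear for agonists or whole-cell for antagonists, relative to DMSO vehicle, quantified by laser scanning cytometer after fixation and Draq5 staining. Readout from 24 h treatment of HEK293T cells carrying complementation-paired ER beta LBD (aa 310-547).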
# [2] = target: Estrogen receptor (Homo sapiens) (UniProt P03372); test: OT_ERa_GFPERaERE_0480: Odyssey Thera (OT) 8-hour HeLa Transcription Induction Assay for Estrogen Receptor (AID 2283381; active means hit-call score of the fitted dose curve at least 0.9, where 1 is the maximum; inactive means score below 0.9)
# Outline: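 An 8 h HeLa transcription-induction format with a GFP reporter under ERE control, read by fluorescence microscopy; single endpoint fitted positively with DMSO as baseline.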
# [3] = target: Estrogen receptor (Homo sapiens) (UniProt P03372); test: OT_ERa_GFPERaERE_0120: Odyssey Thera (OT) 2-hour HeLa Transcription Induction Assay for Estrogen Receptor (AID 2283382)
# Outline: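 Two-hour compound treatment of HeLa cells preceded microscopy imaging of an inducible fluorescent reporter. Image-based quantification gave one endpoint, analysed for signal increase relative to DMSO controls.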
# [4] = target: Retinoic acid receptor RXR-alpha (Homo sapiens) (UniProt P19793); test: OT_NURR1_NURR1RXRa_0480: Odyssey Thera (OT) 8-hour HEK293T Protein Complementation Assay for Nurr1/retinoid X receptor (RXR) (AID 2283385)
# Outline: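 Gain in fluorescent complementation signal over DMSO, measured 8 hours after chemical dosing of human kidney HEK293T cells, indicated enhanced Nurr1–RXRα association.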
# [5] = target: Retinoic acid receptor RXR-alpha (Homo sapiens) (UniProt P19793); test: OT_NURR1_NURR1RXRa_1440: Odyssey Thera (OT) 24-hour HEK293T Protein Complementation Assay for Nurr1/retinoid X receptor (RXR) (AID 2283386)
# Outline: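 Cell-based binding reporter: HEK293T cells, 24 h exposure, fluorescence-detected fragment complementation, DMSO as baseline.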
# [6] = target: Peroxisome proliferator-activated receptor gamma (Homo sapiens) (UniProt P37231); test: OT_PPARg_PPARgSRC1_0480: Odyssey Thera (OT) 8-hour Protein-Complementation Assay for Peroxisome Proliferator-activated Receptor Gamma / SRC-1 Co-activator (AID 2283387);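 further: nuclear to cytoplasmic split Venus YFP fluorescence ratio reporting PPARg SRC-1 interaction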
# Outline: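 Split-YFP (IFP1/IFP2) PPARg/SRC-1 reporter, HEK293T, 37 °C, 5% CO2; 8 h compound; formaldehyde fix + Draq5; high-content imaging, N/C ratio, ≥350 cells/image, positive direction vs DMSO.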
# [7] = target: Peroxisome proliferator-activated receptor gamma (Homo sapiens) (UniProt P37231); test: OT_PPARg_PPARgSRC1_1440: Odyssey Thera (OT) 24-hour Protein-Complementation Assay for Peroxisome Proliferator-activated Receptor Gamma/ SRC-1 Co-activator (AID 2283388);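 further: nuclear to cytoplasmic ratio of reconstituted Venus YFP fluorescence in fixed imaged cells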
# Outline: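 Protein-fragment complementation between PPARg and coactivator SRC-1 was measured by fluorescence imaging in transiently transfected HEK293T cells after 24 h treatment. Signal was quantified as N/C ratio in the 488 nm channel, with DMSO as negative control.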
# [8] = target: Bile acid receptor (Homo sapiens) (UniProt Q96RI1); test: OT_FXR_FXRSRC1_1440: Odyssey Thera (OT) 24-hour HEK293T Protein-Complementation Assay for Farnesoid X receptor/SRC-1 Co-activator (AID 2283384)
# Outline: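 Single endpoint, analysed for increased fluorescence against DMSO controls. HEK293T cells carrying FXR and SRC-1 linked to complementary reporter halves were exposed to chemicals for 24 h before reading.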
# [9] = CEETOX_H295R_11DCORT: CeeTox H295R High-throughput Steroidogenesis Assay for 11-Deoxycortisol (11DCORT) (AID 2283432; active means hit-call score of the fitted dose curve at least 0.9, where 1 is the maximum; inactive means score below 0.9;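 on AC50: human adrenal H295R cells prestimulated with 10 µM forskolin for 48 h; 11-deoxycortisol secreted into the medium measured by LC-MS/MS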); settings: actives raise or lower the signal
# Outline: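 Steroidogenesis in human H295R cells: 48 h chemical exposure after forskolin priming, 11-deoxycortisol measured by LC-MS/MS.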
# Chain of Retinoic acid receptor RXR-alpha (Homo sapiens) (P19793 whole entry, looked up, the tested form may be a part): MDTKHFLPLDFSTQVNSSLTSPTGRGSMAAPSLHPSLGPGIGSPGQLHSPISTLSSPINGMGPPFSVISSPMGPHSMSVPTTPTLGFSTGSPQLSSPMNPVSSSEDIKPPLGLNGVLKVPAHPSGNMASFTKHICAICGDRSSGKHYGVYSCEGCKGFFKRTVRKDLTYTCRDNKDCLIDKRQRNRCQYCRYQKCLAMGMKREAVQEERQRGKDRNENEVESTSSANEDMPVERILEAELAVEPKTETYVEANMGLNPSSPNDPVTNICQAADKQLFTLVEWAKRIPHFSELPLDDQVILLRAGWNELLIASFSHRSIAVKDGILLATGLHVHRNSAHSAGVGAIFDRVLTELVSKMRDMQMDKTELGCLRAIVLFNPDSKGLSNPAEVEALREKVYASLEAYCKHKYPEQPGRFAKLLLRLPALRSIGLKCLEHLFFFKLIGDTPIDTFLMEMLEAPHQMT
# Chain of Estrogen receptor beta (Homo sapiens) (Q92731 whole entry, looked up, the tested form may be a part): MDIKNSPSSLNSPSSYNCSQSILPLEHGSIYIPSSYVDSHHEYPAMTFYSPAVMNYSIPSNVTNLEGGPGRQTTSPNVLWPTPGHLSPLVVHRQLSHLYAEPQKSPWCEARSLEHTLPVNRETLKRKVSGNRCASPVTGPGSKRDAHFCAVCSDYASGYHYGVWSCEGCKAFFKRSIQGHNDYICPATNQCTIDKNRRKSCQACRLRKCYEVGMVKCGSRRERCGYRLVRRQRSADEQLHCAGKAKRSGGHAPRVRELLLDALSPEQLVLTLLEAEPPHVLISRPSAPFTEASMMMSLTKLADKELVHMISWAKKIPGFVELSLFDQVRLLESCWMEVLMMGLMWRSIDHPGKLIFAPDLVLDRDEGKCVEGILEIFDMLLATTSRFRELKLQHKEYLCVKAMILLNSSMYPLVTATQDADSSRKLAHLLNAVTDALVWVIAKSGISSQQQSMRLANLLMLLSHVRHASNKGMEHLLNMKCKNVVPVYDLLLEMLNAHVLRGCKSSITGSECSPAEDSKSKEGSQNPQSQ
# Chain of Estrogen receptor (Homo sapiens) (P03372 whole entry, looked up): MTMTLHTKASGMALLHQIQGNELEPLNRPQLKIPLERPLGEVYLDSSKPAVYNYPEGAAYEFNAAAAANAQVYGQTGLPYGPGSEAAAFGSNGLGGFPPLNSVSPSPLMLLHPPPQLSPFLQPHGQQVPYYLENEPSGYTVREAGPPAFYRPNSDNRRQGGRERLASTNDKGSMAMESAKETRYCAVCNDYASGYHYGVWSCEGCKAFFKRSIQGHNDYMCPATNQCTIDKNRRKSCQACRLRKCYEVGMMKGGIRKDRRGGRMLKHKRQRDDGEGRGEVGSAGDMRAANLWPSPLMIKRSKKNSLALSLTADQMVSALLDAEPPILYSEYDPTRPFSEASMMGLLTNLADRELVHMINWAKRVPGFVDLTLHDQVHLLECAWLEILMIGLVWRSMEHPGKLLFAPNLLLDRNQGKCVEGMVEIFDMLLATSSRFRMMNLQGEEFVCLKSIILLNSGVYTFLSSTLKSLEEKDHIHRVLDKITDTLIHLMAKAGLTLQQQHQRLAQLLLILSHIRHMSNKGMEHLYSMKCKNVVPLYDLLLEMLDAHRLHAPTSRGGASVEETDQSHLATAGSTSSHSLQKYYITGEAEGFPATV
# Chain of Peroxisome proliferator-activated receptor gamma (Homo sapiens) (P37231 whole entry, looked up, the tested form may be a part): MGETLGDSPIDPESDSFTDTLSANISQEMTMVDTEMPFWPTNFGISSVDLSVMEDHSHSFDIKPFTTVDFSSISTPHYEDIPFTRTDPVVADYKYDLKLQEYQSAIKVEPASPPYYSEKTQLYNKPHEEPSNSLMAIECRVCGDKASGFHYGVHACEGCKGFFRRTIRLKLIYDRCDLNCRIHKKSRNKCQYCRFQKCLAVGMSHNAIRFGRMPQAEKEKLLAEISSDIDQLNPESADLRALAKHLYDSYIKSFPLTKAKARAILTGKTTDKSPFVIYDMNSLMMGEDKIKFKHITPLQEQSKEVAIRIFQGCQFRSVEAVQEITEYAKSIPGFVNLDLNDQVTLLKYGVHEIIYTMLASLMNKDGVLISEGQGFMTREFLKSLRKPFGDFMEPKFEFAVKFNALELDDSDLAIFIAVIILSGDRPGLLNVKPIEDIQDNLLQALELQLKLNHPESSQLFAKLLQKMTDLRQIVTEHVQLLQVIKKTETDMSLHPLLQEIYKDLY
# Chain of Bile acid receptor (Homo sapiens) (Q96RI1 whole entry, looked up): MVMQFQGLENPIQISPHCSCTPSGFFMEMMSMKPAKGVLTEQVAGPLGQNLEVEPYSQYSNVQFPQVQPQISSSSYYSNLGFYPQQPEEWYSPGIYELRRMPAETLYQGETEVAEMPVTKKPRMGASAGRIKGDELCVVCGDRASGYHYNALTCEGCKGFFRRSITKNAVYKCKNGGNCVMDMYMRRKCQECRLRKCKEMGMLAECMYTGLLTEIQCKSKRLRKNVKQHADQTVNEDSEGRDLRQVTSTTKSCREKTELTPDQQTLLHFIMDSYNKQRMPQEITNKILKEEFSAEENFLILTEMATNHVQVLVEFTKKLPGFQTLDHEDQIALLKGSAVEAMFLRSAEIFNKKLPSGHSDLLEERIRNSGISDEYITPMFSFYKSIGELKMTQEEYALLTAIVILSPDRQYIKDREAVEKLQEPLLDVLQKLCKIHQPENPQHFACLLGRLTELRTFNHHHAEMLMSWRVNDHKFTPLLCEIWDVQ
smiles,measurement,setting,value
CC1(C)CON(Cc2ccccc2Cl)C1=O,outcome,[1],inactive
same,outcome,[2],inactive
same,outcome,[3],inactive
same,outcome,[4],inactive
same,outcome,[5],inactive
same,outcome,[6],inactive
same,outcome,[7],inactive
Cc1nc(N(C)C)nc(OC(=O)N(C)C)c1C,outcome,[1],inactive
same,outcome,[2],inactive
same,outcome,[3],inactive
same,outcome,[8],inactive
same,outcome,[4],inactive
same,outcome,[5],inactive
same,outcome,[6],inactive
same,outcome,[7],inactive
same,outcome,[9],inactive
Cn1c(-c2ccccc2)cc(-c2ccccc2)[n+]1C,outcome,[1],inactive
same,outcome,[2],inactive
same,outcome,[3],inactive
same,outcome,[4],inactive
same,outcome,[5],inactive
same,outcome,[6],inactive
same,outcome,[7],inactive
CCCCC(C#N)(Cn1cncn1)c1ccc(Cl)cc1 (stereo unspecified),outcome,[2],inactive
same,outcome,[3],inactive
same,outcome,[4],inactive
same,outcome,[6],inactive
same,outcome,[7],inactive
same,AC50,[9],51 µM (active)
CNC(=O)Oc1cccc2ccccc12,outcome,[2],inactive
same,outcome,[8],inactive
same,outcome,[4],inactive
CC(C)C1(C)N=C(c2ncccc2C(=O)O)NC1=O (stereo unspecified),outcome,[2],inactive
same,outcome,[3],inactive
same,outcome,[5],inactive
same,outcome,[6],inactive
same,outcome,[7],inactive
OC(c1ccc(Cl)cc1)(c1ccc(Cl)cc1)C(Cl)(Cl)Cl,AC50,[1],12.3 µM (active)
same,outcome,[2],inactive
same,outcome,[3],inactive
same,outcome,[6],inactive
same,outcome,[7],inactive
Cc1cc(C)nc(Nc2ccccc2)n1,outcome,[2],inactive
same,outcome,[3],inactive
same,outcome,[5],inactive
same,outcome,[6],inactive
same,outcome,[7],inactive
CCN(CC)c1nc(C)cc(OP(=S)(OC)OC)n1,AC50,[1],50 µM (active)
same,outcome,[2],inactive
same,outcome,[3],inactive
same,outcome,[4],inactive
same,outcome,[5],inactive
same,outcome,[6],inactive
same,outcome,[7],inactive
same,outcome,[9],inactive
CCCC(=NOCC)C1=C(O)CC(CC(C)SCC)CC1=O (stereo unspecified),outcome,[1],inactive
same,outcome,[2],inactive
same,outcome,[3],inactive
same,outcome,[4],inactive
same,outcome,[5],inactive
same,outcome,[6],inactive
same,outcome,[7],inactive
same,outcome,[9],inactive
CC(C)Nc1nc(Cl)nc(NC(C)C)n1,outcome,[1],inactive
same,outcome,[2],inactive
same,outcome,[3],inactive
same,outcome,[5],inactive
same,outcome,[6],inactive
same,outcome,[7],inactive
CC(C)NC(=O)N1CC(=O)N(c2cc(Cl)cc(Cl)c2)C1=O,outcome,[2],inactive
same,outcome,[3],inactive
same,outcome,[6],inactive
same,outcome,[7],inactive
CS(=O)(=O)c1cc(C(F)(F)F)ccc1C(=O)c1cnoc1C1CC1,outcome,[1],inactive
same,outcome,[2],inactive
same,outcome,[3],inactive
same,outcome,[4],inactive
same,outcome,[5],inactive
same,outcome,[6],inactive
same,outcome,[7],inactive
CC1(C)C(C=C(Cl)Cl)C1C(=O)OC(C#N)c1cccc(Oc2ccccc2)c1 (stereo unspecified),outcome,[1],inactive
same,outcome,[2],inactive
same,outcome,[3],inactive
same,outcome,[4],inactive
same,outcome,[5],inactive
same,outcome,[6],inactive
same,outcome,[7],inactive
same,outcome,[9],inactive
N#CN=C1SCCN1Cc1ccc(Cl)nc1,outcome,[2],inactive
same,outcome,[3],inactive
same,outcome,[4],inactive
same,outcome,[6],inactive
same,outcome,[7],inactive
same,outcome,[9],inactive
CCNC(=O)NC(=O)C(C#N)=NOC,outcome,[2],inactive
same,outcome,[3],inactive
same,AC50,[8],23.1 µM (active)
same,outcome,[4],inactive
same,AC50,[5],29.6 µM (active)
same,outcome,[5],inactive
same,outcome,[6],inactive
same,outcome,[7],inactive
CCSC(=O)N1CCCCCC1,outcome,[1],inactive
same,outcome,[2],inactive
same,outcome,[3],inactive
same,outcome,[5],inactive
same,outcome,[6],inactive
same,outcome,[7],inactive
CC(C)=CC1C(C(=O)OCc2coc(Cc3ccccc3)c2)C1(C)C (stereo unspecified),outcome,[2],inactive
same,outcome,[3],inactive
same,outcome,[8],inactive
same,outcome,[4],inactive
same,AC50,[5],20.3 µM (active)
same,outcome,[6],inactive
same,outcome,[7],inactive
O=C1C2CC=CCC2C(=O)N1SC(Cl)(Cl)Cl (stereo unspecified),outcome,[1],inactive
same,outcome,[2],inactive
same,outcome,[3],inactive
same,outcome,[6],inactive
same,outcome,[7],inactive
Cc1ccc(N=CN(C)C=Nc2ccc(C)cc2C)c(C)c1,outcome,[1],inactive
same,outcome,[2],inactive
same,outcome,[3],inactive
same,AC50,[4],50 µM (active)
same,AC50,[5],80.8 µM (active) and 31.9 µM (active)
same,outcome,[6],inactive
same,outcome,[7],inactive
CCOc1nc(F)cc2nc(S(=O)(=O)Nc3c(Cl)cccc3Cl)nn12,outcome,[1],inactive
same,outcome,[2],inactive
same,outcome,[3],inactive
same,outcome,[4],inactive
same,outcome,[5],inactive
same,outcome,[6],inactive
same,outcome,[7],inactive
CCOC(=O)C(C)OC(=O)c1cc(Oc2ccc(C(F)(F)F)cc2Cl)ccc1[N+](=O)[O-] (stereo unspecified),outcome,[1],inactive
same,outcome,[2],inactive
same,outcome,[3],inactive
same,outcome,[4],inactive
same,outcome,[5],inactive
same,outcome,[6],inactive
same,outcome,[7],inactive
same,outcome,[9],inactive
CO/N=C(/C1=NOCCO1)c1ccccc1Oc1ncnc(Oc2ccccc2Cl)c1F,outcome,[2],inactive
same,outcome,[3],inactive
same,AC50,[8],12.7 µM (active)
same,outcome,[4],inactive
same,outcome,[6],inactive
same,outcome,[7],inactive
O=C(Nc1ccccc1-c1ccc(Cl)cc1)c1cccnc1Cl,outcome,[1],inactive
same,outcome,[2],inactive
same,outcome,[3],inactive
same,outcome,[4],inactive
same,outcome,[5],inactive
same,outcome,[6],inactive
same,outcome,[7],inactive
same,outcome,[9],inactive
CN=C=S,outcome,[3],inactive
same,outcome,[8],inactive
same,outcome,[4],inactive
same,outcome,[5],inactive
same,outcome,[6],inactive
same,outcome,[7],inactive
CC(C)N1C(=O)c2ccccc2NS1(=O)=O,outcome,[2],inactive
same,outcome,[3],inactive
same,outcome,[6],inactive
same,outcome,[7],inactive
CC(C)(C)C(=O)C(Oc1ccc(Cl)cc1)n1cncn1 (stereo unspecified),outcome,[1],inactive
same,outcome,[2],inactive
same,outcome,[3],inactive
same,outcome,[4],inactive
same,outcome,[6],inactive
same,outcome,[7],inactive
same,AC50,[9],58.9 µM (active)
CC(C)Oc1cccc(NC(=O)c2ccccc2C(F)(F)F)c1,outcome,[1],inactive
same,outcome,[2],inactive
same,outcome,[3],inactive
same,outcome,[4],inactive
same,outcome,[5],inactive
same,outcome,[6],inactive
same,outcome,[7],inactive
same,AC50,[9],28.9 µM (active)
CNC(=O)N(C)c1nnc(C(C)(C)C)s1,outcome,[1],inactive
same,outcome,[2],inactive
same,outcome,[3],inactive
same,outcome,[4],inactive
same,outcome,[5],inactive
same,outcome,[6],inactive
same,outcome,[7],inactive
Nc1cnn(-c2ccccc2)c(=O)c1Cl,outcome,[1],inactive
same,outcome,[2],inactive
same,outcome,[3],inactive
same,outcome,[5],inactive
same,outcome,[6],inactive
same,outcome,[7],inactive
same,outcome,[9],inactive
N#Cc1c[nH]cc1-c1cccc2c1OC(F)(F)O2,outcome,[2],inactive
same,outcome,[3],inactive
same,outcome,[5],inactive
same,outcome,[6],inactive
same,outcome,[7],inactive
COC(=O)NS(=O)(=O)c1ccc(N)cc1,outcome,[1],inactive
same,outcome,[2],inactive
same,outcome,[3],inactive
same,outcome,[5],inactive
same,outcome,[6],inactive
same,outcome,[7],inactive
COc1cc(Cl)c(OC)cc1Cl,outcome,[1],inactive
same,outcome,[2],inactive
same,outcome,[3],inactive
same,outcome,[4],inactive
same,outcome,[5],inactive
same,outcome,[6],inactive
same,outcome,[7],inactive
same,outcome,[9],inactive
N#Cc1c(Cl)cccc1Cl,outcome,[1],inactive
same,outcome,[2],inactive
same,outcome,[3],inactive
same,outcome,[4],inactive
same,outcome,[5],inactive
same,outcome,[6],inactive
same,outcome,[7],inactive
same,outcome,[9],inactive
O=P(O)(O)CCCl,outcome,[2],inactive
same,outcome,[3],inactive
same,outcome,[8],inactive
same,outcome,[4],inactive
same,outcome,[5],inactive
same,outcome,[6],inactive
same,outcome,[7],inactive
COCC(C)N(C(=O)CCl)c1c(C)csc1C (stereo unspecified),outcome,[2],inactive
same,outcome,[3],inactive
same,outcome,[4],inactive
same,outcome,[5],inactive
same,outcome,[6],inactive
same,outcome,[7],inactive
Clc1nc(Cl)nc(Nc2ccccc2Cl)n1,outcome,[1],inactive
same,outcome,[2],inactive
same,outcome,[3],inactive
same,outcome,[4],inactive
same,outcome,[5],inactive
same,outcome,[6],inactive
same,outcome,[7],inactive
same,outcome,[9],inactive
CCOP(=S)(OCC)Oc1nc(Cl)n(C(C)C)n1,outcome,[2],inactive
same,outcome,[3],inactive
same,outcome,[6],inactive
same,outcome,[7],inactive
same,outcome,[9],inactive
CCNP(=S)(OC)O/C(C)=C/C(=O)OC(C)C (stereo unspecified),outcome,[1],inactive
same,outcome,[2],inactive
same,outcome,[3],inactive
same,outcome,[4],inactive
same,outcome,[5],inactive
same,outcome,[6],inactive
same,outcome,[7],inactive
same,AC50,[9],65.9 µM (active)
